Sampled rows, rich in hits. Any-hit rate of the full collection: about 21%.
ClpP mod – qHTS Assay for Activators of ClpP; Potency, µM (highest dose often 57.5 µM); actives 1.9% (n = 340,000); purified B. subtilis ClpP, FRET peptide cleavage, 20 min; ATP-dependent Clp protease proteolytic subunit (Bacillus subtilis (strain 168)), P80244; AID 651965, 2013; active means well fitted falling curve with a large enough effect; inconclusive means small, poorly fitted or top-dose-only effect; inactive means no such curve, though single readings can be large or run the other way; further: the source files actives as falling curves though it sought activators and does not explain the sign; nearly all actives have a fitted effect of over 65% in size
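Buffer: 100 mM Tris/HCl pH8, 100 mM KCl, 0.05% low protease BSA, 2.5% glycerol, 0.01% Tween-20. ClpP 10 microg/mL final; 20 min RT; delta FRET normalized to ADEP and DMSO controls.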
IL-1B inflam inh – blocks inflammasome-driven IL-1 beta release; THP-1 LPS/ATP IL-1B secretion, AlphaLISA, 16 h; hits give low values; activity change, % at 57.5 µM; actives 4.7% (n = 360,000); AID 743279; in the data active means activity change below about -50%; inconclusive means mostly about -30% to -49%
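Secreted IL-1B measured by AlphaLISA bead assay after 16 h compound exposure of THP-1 cells; compounds (final up to 57.5 uM) added 1 h before LPS (250 ng/mL) and ATP (1.25 mM) stimulation; lower signal means less secretion.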
DT40 TDP1 CPT – growth inhibition of DT40 Tdp1-/-;hTDP1 cells with camptothecin (screen for TDP1 inhibitors); chicken DT40 Tdp1-/-;hTDP1 cells + 20 nM CPT, ATP luminescence, 48 h; Potency, µM (series often up to 46.2 µM), most hits filed as inhibitors; actives 12% (n = 420,000); further: nearly all actives have a fitted effect of over 55% in size
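Cell growth measured by CellTiter-Glo luminescence after a minimum 48 h, 37 C compound exposure with 20 nM CPT in Tdp1-knockout DT40 cells stably expressing hTDP1, seeded 400/well; qHTS titration format.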
DRD3 agonist – activates the human D3 dopamine receptor; D3R DiscoveRx beta-arrestin cells, luminescence, 90 min; max activation, %; actives 0.58% (n = 410,000); P35462; in the data active means max activation above about 30%
Target sequence (P35462 whole entry, looked up): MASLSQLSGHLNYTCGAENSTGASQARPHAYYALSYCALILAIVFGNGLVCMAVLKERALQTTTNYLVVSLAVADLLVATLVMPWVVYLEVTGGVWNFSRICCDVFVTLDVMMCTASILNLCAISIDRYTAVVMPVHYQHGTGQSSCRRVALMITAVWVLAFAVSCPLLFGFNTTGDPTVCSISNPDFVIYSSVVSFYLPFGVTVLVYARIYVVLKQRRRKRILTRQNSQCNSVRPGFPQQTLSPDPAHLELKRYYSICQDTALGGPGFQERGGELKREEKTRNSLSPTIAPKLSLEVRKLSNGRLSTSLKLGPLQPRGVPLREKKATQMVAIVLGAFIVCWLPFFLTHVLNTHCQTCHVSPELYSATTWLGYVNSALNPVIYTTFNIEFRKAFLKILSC
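Agonist mode: compounds and dopamine controls were applied to plated cells for 90 min at 37 degrees C after an overnight attachment at 1500 cells/well. Luminescent read-out followed 30 - 60 minutes at room temperature with DiscoveRx detection reagent.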
TDP1 cell noCPT – qHTS for Inhibitors of human tyrosyl-DNA phosphodiesterase 1 (TDP1): qHTS in cells in absence of CPT. Potency, µM (series often up to 46.2 µM), hits mostly inhibitors. DT40 Tdp1-/- hTDP1 cells, no CPT, ATP luminescence, 48 h. AID 686978, 2013. actives 15% (n = 420,000); further: nearly all actives have a fitted effect of over 55% in size
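No-CPT arm: Tdp1-/-;hTDP1 DT40 cells (400/well) plus compounds, incubated ≥48 hr at 37 °C. Readout CellTiter-Glo luminescence.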
D3 antag – D3 dopamine receptor (human) antagonism; actives 2.5% (n = 360,000); max response, negative = inhibition, %; D3R cells, DiscoveRx beta-arrestin luminescence, antagonist mode; hits give low values; in the data active means max response below about -50%; inconclusive means no clear call, values can overlap the other calls
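Cells expressing the human receptor were seeded at 1500 cells/well, incubated overnight at 37 degrees C in 5% CO2, then exposed to library compounds with dopamine controls for 90 minutes at 37 degrees C before luminescent detection.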
A number is an active result; n = inactive; u = inconclusive; x = no result given; ! = a repeat was not active; [ ] = dose if it differs, or a comment. Unless noted, the call rests on the fitted dose curve; in most records, active means well fitted inhibition curve with a large enough effect; inconclusive means small, poorly fitted or top-dose-only effect; inactive means flat fitted curve, though single readings scatter.

SMILES	ClpP mod	IL-1B inflam inh	DT40 TDP1 CPT	DRD3 agonist	TDP1 cell noCPT	D3 antag
C1CCN2C[C@H]3C[C@H](CN4CCCCC34)C2C1 (some centres undefined)	x	x	n	x	u	x
O=C(CCCC(=O)Nc1cccc(Br)c1)N/N=C/c1cc([N+](=O)[O-])ccc1O	n	n	5.8µM	n	5.2µM	u
CC(=O)Nc1cc(C(=O)NCc2ccc(F)cc2)ccc1Sc1ccc(C)cc1	n	x	u	n	u	x
CC(OC(=O)CN1C(=O)NC2(CCCC2)C1=O)c1ccc(F)cc1 (centres undefined)	n	n	n	n	n	n
COc1cccc(N2CCN(Cc3ncc(-c4ccccc4)o3)CC2)c1	x	n	n	n	n	-56
COc1cc(/C=C/c2ccc3cccc(O)c3n2)cc(Br)c1OC	x	u	11.6µM	n	18.4µM	-55.1
Cc1ccc(C(C)C)c(OCCNC(=O)c2ccccc2O)c1	n	-81	15µM	n	26µM	n
O=C(c1ccc2c(c1)N(Cc1cccc(Cl)c1)C(=O)c1ccccc1S2(=O)=O)N1CCN(Cc2ccccc2)CC1	n	x	15µM	n	9.2µM	x
c1ccc(COc2ncnc3c2ncn3CCCNCC(c2ccccc2)c2ccccc2)cc1	n	-94	26µM	n	16µM	-86
Cc1ccc(NC(=O)/C=C/c2ccc([N+](=O)[O-])s2)cc1	n	-96	3.3µM	n	3.7µM	n
CC(C)(C)OC(=O)N1CCC(CC2CC(c3ccc(Cl)cc3)=NO2)(C(=O)NCC2CCCCC2)CC1 (centres undefined)	n	n	23µM	n	16µM	n
O=C(NCCc1ccc2c(c1)OCCO2)c1cc(F)cc(F)c1	n	n	21µM	n	16µM	n
COc1cccc(-n2c(=O)c3c4c(sc3n(Cc3ccccc3C#N)c2=O)CCCC4)c1	n	x	n	n	n	x
NC(=O)c1nsc(C(=O)N(Cc2ccco2)C(C(=O)NC2CCCC2)c2ccc(O)cc2)c1N (centres undefined)	n	n	n	n	u	n
COc1ccc(CNC(=O)C2(CC3CC(c4ccccc4)=NO3)CCN(C(=O)OC(C)(C)C)CC2)cc1 (centres undefined)	n	n	u	n	u	n
O=C(O)CCC/C=C\C[C@@H]1C(/C=C/[C@@H](O)COc2cccc(C(F)(F)F)c2)[C@@H](O)C[C@@H]1O (some centres undefined)	x	x	n[4.12 µM]	x	n[4.12 µM]	x
N#Cc1cnc2nc(SCc3ccccc3)nn2c1	x	-70	n	n	u	n
Cc1ccc(OC(=O)c2sc3ncn(C)c(=O)c3c2C)cc1	x	n	n	n	n	n
O=C(N1CCC(n2nc(-c3ccccc3)oc2=O)CC1)C1(c2ccccc2)CC1	n	n	u	n	u	n
O=S(=O)(Nc1cccc(-c2cn3c(n2)SCC3)c1)c1ccccc1	n	n	n	n	u	n
CCOC(=O)c1cc(C(=O)OCC)c(=O)[nH]c1C	u	n	u	n	u	n
COC(=O)C1=C(C)NC(=S)NC1c1ccc(-c2ccccc2C(=O)OC)o1 (centres undefined)	x	n	u	n	18µM	n
O=C(NN=C(Cc1ccccc1)Cc1ccccc1)C1CC1	n	n	n	n	n	n
COc1ccc(CCN(Cc2cc3cc(C)c(C)cc3nc2Cl)C(=O)C2CC2)cc1	n	n	26µM	n	21µM	n
Cc1nc2nc(CNC(=O)OC(C)(C)C)nn2c(C)c1CCC(=O)NCc1ccc(F)cc1	n	x	n	n	n	x
SMILES	ClpP mod	IL-1B inflam inh	DT40 TDP1 CPT	DRD3 agonist	TDP1 cell noCPT	D3 antag
CC(=O)c1ccc(NC(=O)C2CCCN(c3ncnc4c3nc3n4CCCCC3)C2)cc1 (centres undefined)	x	-61	u	n	13µM	n
COCCCNC(=S)N1CCN(c2nc(C)nc3sc4c(c23)CCCC4)CC1	n	n	16µM	n	u	n
C#Cc1ccc(CN2CCC(C(=O)Nc3ccc(Oc4ccccc4)nc3)CC2)cc1	n	u	14.6µM	n	u	n
CCOC(=O)C1=C(C)NC(=S)N(C(C)=O)C1c1ccc(Cl)cc1 (centres undefined)	n	n	16µM	n	n	u
CC(=O)N1CCN(C(=O)c2ccc(Cl)c(S(=O)(=O)N3CCc4ccccc43)c2)CC1	n	n	n	n	u	n
Cc1ccccc1NC(=O)CSc1ccc(-c2cccs2)nn1	n	x	u	n	23µM	x
CCOC(=O)C1=CN(CC2CCCO2)C=C(C(=O)OCC)C1c1ccccc1C(F)(F)F (centres undefined)	n	n	u	n	18.4µM	n

Screening results as filed in PubChem BioAssay.
